Measured values from PubChem BioAssay (NCI).
About 83,000 compounds went through this panel and 20% of them were active in at least one assay; those are over-represented in the sample as a whole.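 In brief: 96-well plates, 48 h treatment, single concentration, percent growth endpoint.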 A number with no mark means an inactive call. The source made the active and inactive calls. The calls were made as follows: active = growth percent below 10; inactive = the rest.

Each compound was assayed on UACC-257 melanoma (assay: NCI-60 one-dose screen, 48 h (100 = growth as untreated, 0 = no growth, -100 = all killed)). Conditions: 10 µM unless noted.

First: CC1=N/C(=C\c2cccc(Br)c2)C(=O)O1
Second: O=C(/C=C/c1cccc(Br)c1)c1ccccc1
The growth of the first is lower: 80.6% for the first, 81.7% for the second.

Going from `O=C1C=CC(=O)c2c1nc1n2CCCC1` to `O=C1C(Cl)=C(Cl)C(=O)c2c1nc1n2CCCC1`, the growth rises from 84.8% to 96%.

Going from `Cc1ccc2c(NCCCN(C)C)c3c(C)nn(C)c3nc2c1` to `CSc1nc(NCCCNc2ccnc3cc(Cl)ccc23)cc(-c2ccccc2)n1`, the growth rises from 31.8% to 68.1%.

Going from `COC(=O)[C@H](C(C)C)n1c(=O)c2cc(OC)c(OC)cc2c2cnc3[nH]ccc3c21` to `CCOC(=O)C(CC)n1c(=O)c2cc(OC)c(OC)cc2c2cnc3[nH]ccc3c21` (stereo not drawn), the growth rises from 78.7% to 97.5%.

First: NCCN1CCN(c2nccc(-c3ccc4ccccc4c3)n2)CC1
Second: Nc1ccc(Nc2nccc(-c3ccc4ccccc4c3)n2)cc1
The growth of the first is higher: 68.4% for the first, 58.6% for the second.

First: Oc1cccc(Nc2nccc(-c3ccc4ccccc4c3)n2)c1
Second: Oc1ccc(Nc2nccc(-c3ccc4ccccc4c3)n2)cc1
The growth of the first is higher: 47.3% for the first, 26.7% for the second.

Going from `CN1CCN(c2ccc3nc(-c4ccc5nc(-c6ccc(OCCC(C)(C)C)cc6)[nH]c5c4)[nH]c3c2)CC1` to `CN(C)CCOc1ccc(-c2nc3ccc(-c4nc5ccc(N6CCN(C)CC6)cc5[nH]4)cc3[nH]2)cc1`, the growth falls from 110% to 41.2%.

Going from `O=C(Cn1cc(CN2C(=O)c3ccccc3S2(=O)=O)nn1)Nc1ccc([N+](=O)[O-])cc1Cl` to `O=C(CO[N+](=O)[O-])Nc1ccc(C(=O)/C=C/c2ccc(Cl)cc2)cc1`, the growth falls from 98.6% to 61.2%.

First: COc1ccc2[nH]c(=O)c(/C=C/C(=O)c3ccc(Nc4nccc(-c5ccc6ccccc6c5)n4)cc3)cc2c1
Second: COc1cc2cc(COc3nccc(-c4ccc(Cl)cc4)n3)c(=O)[nH]c2cc1OC
The growth of the first is lower: 95.2% for the first, 98% for the second.

First: Cn1cc(-c2ccc(-c3cn(C)c4ncccc34)[nH]2)c2cccnc21
Second: COc1c2ccccc2c(OC)c2[nH]c(=O)ccc12
The growth of the first is higher: 64.6% for the first, 40.8% for the second.

Compared with `CCOC(=O)C(=Cc1ccccc1F)C(=O)OCC`, `CC(=O)/C(=C/c1cccc(Cl)c1)C(=O)c1ccccc1` is lower in growth: 83.2% for the first, 72.3% for the second.

First: COc1ccc(-c2cc(-c3cccnc3)nc3sc4c(=O)n(-c5ccc(C)cc5)nnc4c23)cc1OC
Second: COc1ccc(-c2cn3c(-c4ccc(OC)cc4)cnc3c(Oc3ccc4c(C)cc(=O)oc4c3)n2)cc1
The growth of the first is higher: 104% for the first, 29.2% for the second.

Going from `COc1ccc2nc3cc(Cl)ccc3c(N3CCN(c4ccnc(N5CCOCC5)n4)CC3)c2c1` to `CN(C)C(=O)c1cc2cnc(Nc3ccc(-c4csc5c(=O)cc(N6CCNCC6)oc45)cc3)nc2n1C1CCCC1`, the growth falls from 76.9% to 64.4%.

Compared with `CC[C@H](Nc1cc(C)nc(N)n1)c1nc2cccc(NCc3ccc(C(=O)NO)cc3)c2c(=O)n1-c1ccccc1`, `Nc1nc(-c2ccc(F)cc2)cc(-c2cnn(-c3ccccc3)n2)n1` is higher in growth: 12.3% for the first, 95.8% for the second.

Going from `CC1(C)CC(=O)C(c2c(-c3ccccc3)[nH]c3[nH]c(=S)[nH]c(=O)c23)=C(O)C1` to `C[C@@H]1CC[C@@H]2[C@@H]1[C@H](OC(=O)/C=C/c1ccccc1)[C@]1(c3ccccc3)C[C@@H](OC(=O)CO)[C@@]2(C)O1`, the growth rises from 80.2% to 86%.

Compared with `O=C(CNC1C2CC3CC(C2)CC1C3)Sc1nnc2sc3ccccc3n12` (stereo not drawn), `CN1CCN(Cc2ccc(NC(=O)c3[nH]ncc3Nc3ncnc4sccc34)cc2)CC1` is lower in growth: 116% for the first, 33.9% for the second.

`CN1C2CCC1/C(=C\c1ccc(Cl)cc1)C1=C2[C@@H](c2ccc(Cl)cc2)C(C#N)=C(N)O1` (stereo partly drawn) showed a growth of 85.9%.

For `CCN1CCN(Cc2ccc(NC(=O)Nc3nc4ccc(Oc5ccnc(C(=O)NC)c5)cc4s3)cc2C(F)(F)F)CC1`, the growth was -49.2% (active).
In the case of `COCCOc1ccc(-c2nc3ccc(-c4nc5ccc(N6CCN(C)CC6)cc5[nH]4)cc3[nH]2)cc1`, the growth is reported as 8.32% (active).
In the case of `CN(C)CC(=O)Nc1ccc(Cn2nnc3c2C(=O)c2nnn(Cc4ccc(NC(=O)CN(C)C)cc4)c2C3=O)cc1`, the growth is reported as -71.1% (active).
In the case of `CC[C@H](Nc1nc(N)nc(C)c1C#N)c1nc2cccc(NCc3ccc(C(=O)NO)cc3)c2c(=O)n1-c1ccccc1`, the growth is reported as 0.817% (active).
In the case of `CC(C)CC(CC1=CCC2CC1C2(C)C)C1=C(O)C(C)(C)C(=O)C(C)(C)C1=O` (stereo not drawn), the growth is reported as -23.2% (active).
With `O=C(CCN1CCOCC1)Nc1ccc(Cn2nnc3c2C(=O)c2nnn(Cc4ccc(NC(=O)CCN5CCOCC5)cc4)c2C3=O)cc1` the growth was -80.5% (active).

What follows are compounds tested on M14 melanoma in the same assay as above. Conditions: 10 µM unless noted.

Compared with `CC1=N/C(=C\c2cccc(Br)c2)C(=O)O1`, `O=C(/C=C/c1cccc(Br)c1)c1ccccc1` is lower in growth: 104% for the first, 91.1% for the second.

Compared with `O=C1C=CC(=O)c2c1nc1n2CCCC1`, `O=C1C(Cl)=C(Cl)C(=O)c2c1nc1n2CCCC1` is higher in growth: 29.9% for the first, 105% for the second.

Compared with `Cc1ccc2c(NCCCN(C)C)c3c(C)nn(C)c3nc2c1`, `CN(C)CCOc1ccc(-c2nc3ccc(-c4nc5ccc(N6CCN(C)CC6)cc5[nH]4)cc3[nH]2)cc1` is higher in growth: 42.5% for the first, 51.3% for the second.

First: COC(=O)[C@H](C(C)C)n1c(=O)c2cc(OC)c(OC)cc2c2cnc3[nH]ccc3c21
Second: CCOC(=O)C(CC)n1c(=O)c2cc(OC)c(OC)cc2c2cnc3[nH]ccc3c21 (stereo not drawn)
The growth of the first is lower: 76.1% for the first, 88.5% for the second.

First: O=C(Cn1cc(CN2C(=O)c3ccccc3S2(=O)=O)nn1)Nc1ccc([N+](=O)[O-])cc1Cl
Second: Nc1nc(-c2ccc(F)cc2)cc(-c2cnn(-c3ccccc3)n2)n1
The growth of the first is lower: 106% for the first, 117% for the second.

First: COc1ccc2[nH]c(=O)c(/C=C/C(=O)c3ccc(Nc4nccc(-c5ccc6ccccc6c5)n4)cc3)cc2c1
Second: Oc1ccc(Nc2nccc(-c3ccc4ccccc4c3)n2)cc1
The growth of the first is higher: 101% for the first, 11.1% for the second.

Compared with `Cn1cc(-c2ccc(-c3cn(C)c4ncccc34)[nH]2)c2cccnc21`, `Nc1ccc(Nc2nccc(-c3ccc4ccccc4c3)n2)cc1` is lower in growth: 76.2% for the first, 26.8% for the second.

Compared with `CCOC(=O)C(=Cc1ccccc1F)C(=O)OCC`, `CC(=O)/C(=C/c1cccc(Cl)c1)C(=O)c1ccccc1` is lower in growth: 85.8% for the first, 73.1% for the second.

First: COc1ccc(-c2cc(-c3cccnc3)nc3sc4c(=O)n(-c5ccc(C)cc5)nnc4c23)cc1OC
Second: COc1ccc(-c2cn3c(-c4ccc(OC)cc4)cnc3c(Oc3ccc4c(C)cc(=O)oc4c3)n2)cc1
The growth of the first is higher: 104% for the first, 38.6% for the second.

First: COc1ccc2nc3cc(Cl)ccc3c(N3CCN(c4ccnc(N5CCOCC5)n4)CC3)c2c1
Second: CN(C)C(=O)c1cc2cnc(Nc3ccc(-c4csc5c(=O)cc(N6CCNCC6)oc45)cc3)nc2n1C1CCCC1
The growth of the first is higher: 86.6% for the first, 27.1% for the second.

Going from `CC[C@H](Nc1cc(C)nc(N)n1)c1nc2cccc(NCc3ccc(C(=O)NO)cc3)c2c(=O)n1-c1ccccc1` to `CN1C2CCC1/C(=C\c1ccc(Cl)cc1)C1=C2[C@@H](c2ccc(Cl)cc2)C(C#N)=C(N)O1` (stereo partly drawn), the growth rises from 16.3% to 95.2%.

First: CC(C)CC(CC1=CCC2CC1C2(C)C)C1=C(O)C(C)(C)C(=O)C(C)(C)C1=O (stereo not drawn)
Second: CC1(C)CC(=O)C(c2c(-c3ccccc3)[nH]c3[nH]c(=S)[nH]c(=O)c23)=C(O)C1
The growth of the first is lower: 20.3% for the first, 107% for the second.

Going from `O=C(CCN1CCOCC1)Nc1ccc(Cn2nnc3c2C(=O)c2nnn(Cc4ccc(NC(=O)CCN5CCOCC5)cc4)c2C3=O)cc1` to `CN1CCN(Cc2ccc(NC(=O)c3[nH]ncc3Nc3ncnc4sccc34)cc2)CC1`, the growth falls from 35.9% to 22.6%.

Compared with `O=C(CNC1C2CC3CC(C2)CC1C3)Sc1nnc2sc3ccccc3n12` (stereo not drawn), `C[C@@H]1CC[C@@H]2[C@@H]1[C@H](OC(=O)/C=C/c1ccccc1)[C@]1(c3ccccc3)C[C@@H](OC(=O)CO)[C@@]2(C)O1` is higher in growth: 104% for the first, 105% for the second.

For `NCCN1CCN(c2nccc(-c3ccc4ccccc4c3)n2)CC1`, the growth was -66.8% (active).
`Oc1cccc(Nc2nccc(-c3ccc4ccccc4c3)n2)c1` was tested, and the growth was 8.25% (active).
In the case of `CN1CCN(c2ccc3nc(-c4ccc5nc(-c6ccc(OCCC(C)(C)C)cc6)[nH]c5c4)[nH]c3c2)CC1`, the growth is reported as -11.2% (active).
For `CCN1CCN(Cc2ccc(NC(=O)Nc3nc4ccc(Oc5ccnc(C(=O)NC)c5)cc4s3)cc2C(F)(F)F)CC1`, the growth was -76.2% (active).
For `COCCOc1ccc(-c2nc3ccc(-c4nc5ccc(N6CCN(C)CC6)cc5[nH]4)cc3[nH]2)cc1`, the growth was 1.05% (active).
For `O=C(CO[N+](=O)[O-])Nc1ccc(C(=O)/C=C/c2ccc(Cl)cc2)cc1`, the growth was 3.46% (active).
With `CN(C)CC(=O)Nc1ccc(Cn2nnc3c2C(=O)c2nnn(Cc4ccc(NC(=O)CN(C)C)cc4)c2C3=O)cc1` the growth was -89.4% (active).
`CC[C@H](Nc1nc(N)nc(C)c1C#N)c1nc2cccc(NCc3ccc(C(=O)NO)cc3)c2c(=O)n1-c1ccccc1` was tested, and the growth was 0.234% (active).
For `COc1cc2cc(COc3nccc(-c4ccc(Cl)cc4)n3)c(=O)[nH]c2cc1OC`, the growth was -27.4% (active).
For `COc1c2ccccc2c(OC)c2[nH]c(=O)ccc12`, the growth was -46.1% (active).
With `CSc1nc(NCCCNc2ccnc3cc(Cl)ccc23)cc(-c2ccccc2)n1` the growth was -42.5% (active).
